Assay results from PubChem BioAssay (NCATS).
Results filed as inconclusive are left out. Calls of active or inactive are those of the source. Calls come from the whole dose curve; as a rule, active = well fitted curve in the direction sought with a large enough effect; inconclusive = small, poorly fitted or top-dose-only effect, or another doubt; inactive = no such curve, though single readings can be large; an effect the other way counts as inactive or inconclusive.

Assays:
[1] = Quantitative High-Throughput drug screen in 47 multiple myeloma cell lines against the NCATS MIPE library collection: VP6_DJ cell viability assay (AID 1919867); note: nearly all actives have a fitted effect of over 40% in size; note: potency is the fitted concentration of half-maximal effect
Outline: (§1)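 Readout: median RLU from CellTiter-Glo after 5 min at room temperature. Preceding step was 48 h drug treatment of 500 cells/well at 37 °C, 5% CO2, with DMSO-only and media-only control wells.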

[2] = Quantitative High-Throughput drug screen in 47 multiple myeloma cell lines against the NCATS MIPE library collection: PE2_PLB cell viability assay (AID 1919869); note: nearly all actives have a fitted effect of over 35% in size; note: potency is the fitted concentration of half-maximal effect
Outline: as §1

[3] = Quantitative High-Throughput drug screen in 47 multiple myeloma cell lines against the NCATS MIPE library collection: PCM6_Riken cell viability assay (AID 1919870); note: nearly all actives have a fitted effect of over 30% in size; note: potency is the fitted concentration of half-maximal effect
Outline: as §1

[4] = Quantitative High-Throughput drug screen in 47 multiple myeloma cell lines against the NCATS MIPE library collection: OPM2_DSMZ cell viability assay (AID 1919872); note: nearly all actives have a fitted effect of over 30% in size; note: potency is the fitted concentration of half-maximal effect
Outline: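 Steps: seed 500 cells per well; pin-transfer MIPE 4.0 library; incubate 48 h at 37C, 5% CO2, humidified; add CellTiter-Glo, 5 min room temperature; read luminescence.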

[5] = Quantitative High-Throughput drug screen in 47 multiple myeloma cell lines against the NCATS MIPE library collection: KMS11_JCRBsus cell viability assay (AID 1919873); note: nearly all actives have a fitted effect of over 50% in size; note: potency is the fitted concentration of half-maximal effect
Outline: as §1

[6] = Quantitative High-Throughput drug screen in 47 multiple myeloma cell lines against the NCATS MIPE library collection: KMS28BM_JCRB cell viability assay (AID 1919874); note: nearly all actives have a fitted effect of over 35% in size; note: potency is the fitted concentration of half-maximal effect
Outline: as §1

[7] = Quantitative High-Throughput drug screen in 47 multiple myeloma cell lines against the NCATS MIPE library collection: RPMI8226_ATCC cell viability assay (AID 1919871); note: nearly all actives have a fitted effect of over 30% in size; note: potency is the fitted concentration of half-maximal effect
Outline: as §1

[8] = Quantitative High-Throughput drug screen in 47 multiple myeloma cell lines against the NCATS MIPE library collection: UTMC2_PLB cell viability assay (AID 1919868); note: nearly all actives have a fitted effect of over 55% in size; note: potency is the fitted concentration of half-maximal effect
Outline: as §1

[9] = biological target: Cytochrome P450 2D6 (Homo sapiens) (UniProt P10635); experiment: qHTS for inhibitors of CYP2D6 against the NCATS DSHEA and TCM libraries (AID 1919972)
Outline: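 qHTS, concentration–response format with most substances from 19.5 nM. CYP2D6 + pro-luciferin substrate, 15 min with compound, then 1x NADPH regen, 30–45 min RT dark. Glo detection 30 min, luminescence. Quinidine control.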

[10] = biological target: Cytochrome P450 3A4 (Homo sapiens) (UniProt P08684); experiment: qHTS for inhibitors of CYP3A4 against the NCATS DSHEA and TCM libraries (AID 1919971);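 note: inhibition lowers luminescence from luciferin made by CYP3A4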
Outline: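 Substances were tested against enzyme with a pro-luciferin substrate; minus-enzyme wells served as background. After NADPH-initiated oxidation (30-45 min, RT), light was generated with P450-Glo reagent.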

Measured: Potency

Chain of Cytochrome P450 3A4 (Homo sapiens) (P08684 whole entry, looked up): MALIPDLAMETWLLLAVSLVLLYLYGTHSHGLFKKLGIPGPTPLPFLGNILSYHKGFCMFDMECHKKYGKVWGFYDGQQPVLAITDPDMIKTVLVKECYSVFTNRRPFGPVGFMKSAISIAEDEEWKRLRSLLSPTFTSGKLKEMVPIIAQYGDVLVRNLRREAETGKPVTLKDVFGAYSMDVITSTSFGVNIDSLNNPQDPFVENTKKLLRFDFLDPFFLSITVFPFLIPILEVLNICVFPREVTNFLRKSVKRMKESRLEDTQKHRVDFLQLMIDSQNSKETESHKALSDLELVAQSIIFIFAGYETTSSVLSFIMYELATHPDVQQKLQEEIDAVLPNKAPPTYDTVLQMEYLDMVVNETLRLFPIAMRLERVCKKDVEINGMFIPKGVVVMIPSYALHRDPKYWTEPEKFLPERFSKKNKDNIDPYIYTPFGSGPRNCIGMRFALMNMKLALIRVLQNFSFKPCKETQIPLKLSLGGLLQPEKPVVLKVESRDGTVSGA
Chain of Cytochrome P450 2D6 (Homo sapiens) (P10635 whole entry, looked up): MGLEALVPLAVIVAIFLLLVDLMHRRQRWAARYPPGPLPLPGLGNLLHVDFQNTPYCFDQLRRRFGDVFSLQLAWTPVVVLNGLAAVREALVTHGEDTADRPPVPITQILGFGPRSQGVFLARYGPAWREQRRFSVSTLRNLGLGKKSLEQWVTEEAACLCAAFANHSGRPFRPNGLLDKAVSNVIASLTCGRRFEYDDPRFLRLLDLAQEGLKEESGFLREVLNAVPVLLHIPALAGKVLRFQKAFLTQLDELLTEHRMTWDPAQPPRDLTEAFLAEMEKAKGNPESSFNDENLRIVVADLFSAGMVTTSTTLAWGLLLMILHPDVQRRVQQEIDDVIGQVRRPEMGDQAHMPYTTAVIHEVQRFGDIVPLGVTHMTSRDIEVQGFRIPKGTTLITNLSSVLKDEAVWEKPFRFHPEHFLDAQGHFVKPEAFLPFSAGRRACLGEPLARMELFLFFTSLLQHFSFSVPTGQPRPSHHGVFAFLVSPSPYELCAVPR

CO[C@@]12[C@H](COC(N)=O)C3=C(C(=O)C(C)=C(N)C3=O)N1C[C@@H]1N[C@@H]12
active: [1] 20.9 µM | [2] 20.9 µM | [3] 20.9 µM | [4] 26.4 µM | [5] 2.96 µM | [6] 6.62 µM

CC1(C)[C@H](C(=O)O)N2C(=O)C[C@H]2S1(=O)=O
inactive: [1] | [2] | [7] | [4] | [5] | [6]

N=C(N)c1ccc(OCCCCCOc2ccc(C(=N)N)cc2)cc1
active: [1] 2.09 µM | [2] 5.9 µM | [3] 5.9 µM | [7] 5.9 µM | [6] 5.9 µM

NS(=O)(=O)c1cc2c(cc1Cl)NC(C(Cl)Cl)NS2(=O)=O (stereo unspecified)
inactive: [1] | [2] | [7] | [4] | [5] | [6]

O=C(O)c1cc(=O)[nH]c(=O)[nH]1
inactive: [1] | [2] | [3] | [7] | [4] | [5]

NC(=O)c1cccnc1
inactive: [1] | [8] | [2] | [5] | [6]

Nc1ccc(S(=O)(=O)Nc2ccccn2)cc1
inactive: [1] | [2] | [3] | [4] | [5] | [6]

CCC(C)(C)c1ccc(CC(C)CN2C[C@@H](C)O[C@@H](C)C2)cc1 (stereo partly specified)
active: [1] 16.6 µM
inactive: [8] | [4]

CCCCc1oc2ccc(NS(C)(=O)=O)cc2c1C(=O)c1ccc(OCCCN(CCCC)CCCC)cc1
active: [1] 7.43 µM | [2] 23.5 µM | [3] 11.8 µM | [7] 16.6 µM | [4] 23.5 µM | [5] 11.8 µM | [6] 13.2 µM

COc1nc(N)nc2c1ncn2[C@@H]1O[C@H](CO)[C@@H](O)[C@@H]1O
active: [4] 0.469 µM
inactive: [1] | [2] | [3] | [7] | [5] | [6]

CCCc1cc(C(N)=S)ccn1
inactive: [1] | [2] | [3] | [7] | [4] | [5] | [6]

O=c1cc(O)c(Cl)c[nH]1
inactive: [2] | [7]
active: [1] 0.132 µM | [3] 2.96 µM

CCCCCCNC(=O)n1cc(F)c(=O)[nH]c1=O
active: [1] 5.26 µM
inactive: [2] | [3] | [4] | [6]

NC1(c2ccc(-c3nc4ccn5c(=O)[nH]nc5c4cc3-c3ccccc3)cc2)CCC1
active: [1] 1.87 µM | [8] 1.18 µM | [3] 1.66 µM | [7] 1.05 µM | [5] 5.26 µM | [6] 9.35 µM

Cc1ccnc2c1NC(=O)c1cccnc1N2C1CC1
inactive: [7] | [4] | [5] | [6]
active: [1] 26.4 µM | [2] 26.4 µM | [3] 26.4 µM

Cc1cc(NS(=O)(=O)c2ccc(N)cc2)no1
inactive: [1] | [2] | [3] | [7] | [4] | [5] | [6]

CCOC(=O)[C@H](CCc1ccccc1)N[C@H]1CS[C@H](c2cccs2)CN(CC(=O)O)C1=O
active: [1] 0.296 µM | [8] 11.8 µM | [3] 1.05 µM | [7] 16.6 µM | [5] 1.66 µM | [6] 0.59 µM

CS(=O)(=O)c1ccc([C@@H](O)[C@@H](CO)NC(=O)C(Cl)Cl)cc1
active: [1] 16.6 µM | [8] 13.2 µM | [3] 16.6 µM | [7] 2.35 µM | [5] 11.8 µM
inactive: [4]

COc1cc2nc(N3CCCN(C)CC3)nc(NC3CCN(Cc4ccccc4)CC3)c2cc1OC
active: [1] 4.69 µM | [2] 2.35 µM | [3] 3.72 µM | [7] 9.35 µM | [4] 7.43 µM | [5] 4.69 µM | [6] 10.5 µM

Cc1onc(-c2ccccc2Cl)c1C(=O)N[C@@H]1C(=O)N2[C@@H]1SC(C)(C)[C@@H]2C(=O)O
inactive: [1] | [2] | [3] | [7] | [4] | [5] | [6]

CC1CC2C3CCC4=CC(=O)C=C[C@]4(C)[C@@]3(F)[C@@H](O)C[C@]2(C)[C@@]1(O)C(=O)CO (stereo partly specified)
inactive: [2] | [4] | [6]
active: [1] 0.209 µM | [3] 0.118 µM | [7] 0.0296 µM

NC(=O)c1cccc(N)c1
active: [1] 8.33 µM
inactive: [2] | [3] | [7] | [4] | [5]

CCCCS(=N)(=O)CCC(N)C(=O)O (stereo unspecified)
active: [1] 7.43 µM | [3] 18.7 µM
inactive: [2] | [7] | [4] | [5] | [6]

NNC(=O)c1ccncc1
inactive: [1] | [2] | [3] | [7] | [4] | [5] | [6] | [9]

CNNCc1ccc(C(=O)NC(C)C)cc1
inactive: [1] | [2] | [3] | [6]
active: [4] 8.33 µM

CC(N)C12CC3CC(CC(C3)C1)C2 (stereo unspecified)
inactive: [1] | [2] | [3] | [7] | [4] | [5] | [6]

NC(=O)N1c2ccccc2CC(=O)c2ccccc21
inactive: [1] | [2] | [3] | [7] | [4]

CCC(=O)O[C@]1(C(=O)CCl)[C@@H](C)C[C@H]2[C@@H]3CCC4=CC(=O)C=C[C@]4(C)[C@@]3(F)[C@@H](O)C[C@@]21C
active: [1] 0.0332 µM | [7] 0.0059 µM
inactive: [2] | [3] | [4] | [6]

C[C@@H]1CN(c2c(F)c(N)c3c(=O)c(C(=O)O)cn(C4CC4)c3c2F)C[C@H](C)N1
inactive: [8] | [2] | [3] | [7] | [4] | [5] | [6]

CN1CCN(c2c(F)cc3c(=O)c(C(=O)O)cn4c3c2OCN4C)CC1
inactive: [8] | [2] | [3] | [7] | [4] | [5] | [6]

O=C(NCC1CN(c2ccc(N3CCOCC3=O)cc2)C(=O)O1)c1ccc(Cl)s1 (stereo unspecified)
inactive: [8] | [2] | [7] | [4] | [6]

COc1cc([C@@H]2c3cc4c(cc3[C@H](O)[C@H]3COC(=O)[C@H]23)OCO4)cc(OC)c1OC
inactive: [8] | [2] | [3] | [4] | [5]

CC1=NN(c2ccccc2)C(=O)C1
inactive: [2] | [3] | [7] | [4] | [5] | [6]

CN(Cc1cc(Br)cc(Br)c1N)C1CCCCC1
inactive: [8] | [4] | [5]

Cc1ncc([N+](=O)[O-])n1CCO
inactive: [1] | [3] | [4] | [6]

O=C(O)c1ccc(-n2nc(-c3ccccc3O)nc2-c2ccccc2O)cc1
active: [1] 16.6 µM | [3] 23.5 µM
inactive: [4]

CCOc1cc(N)c(Cl)cc1C(=O)NCC1CN(Cc2ccc(F)cc2)CCO1 (stereo unspecified)
inactive: [8] | [2] | [3] | [7] | [4] | [5]

O=S(=O)(O)CCS
inactive: [8] | [7] | [4] | [5] | [6]

COc1ccccc1OCC(O)COC(N)=O (stereo unspecified)
inactive: [8] | [2] | [3] | [7] | [4]

NC(N)=NC(N)=NCCc1ccccc1
active: [1] 10.5 µM | [2] 16.6 µM | [7] 20.9 µM | [6] 7.43 µM

N[C@@H](C(=O)N[C@@H]1C(=O)N2C(C(=O)O)=C(Cl)CS[C@H]12)c1ccccc1
inactive: [8] | [2] | [3] | [7] | [4]

CC(C)NCC(O)c1ccc(NS(C)(=O)=O)cc1 (stereo unspecified)
inactive: [8] | [2] | [3] | [4] | [5] | [6]

COc1cc2ncnc(Nc3cccc(Cl)c3)c2cc1OC
inactive: [8] | [4]
active: [5] 18.7 µM

CC(=O)CC(c1ccccc1)c1c(O)c2ccccc2oc1=O (stereo unspecified)
inactive: [1] | [2] | [7] | [5] | [6]

CN(C)CCc1c[nH]c2ccc(C[C@H]3COC(=O)N3)cc12
inactive: [1] | [3] | [7] | [4] | [5] | [6]

O=C(O)c1cccnc1
inactive: [2] | [7] | [4] | [10]
active: [1] 16.6 µM

CCN1CCCC1CNC(=O)c1cc(S(N)(=O)=O)ccc1OC (stereo unspecified)
active: [1] 5.9 µM
inactive: [7] | [4] | [5] | [6]

NC(=O)c1ccc2[nH]ccc2c1
inactive: [1] | [2] | [7] | [4] | [5] | [6]

Nc1nc(N)nc(-c2cc(Cl)ccc2Cl)n1
active: [1] 6.62 µM
inactive: [3] | [7] | [4]

C[C@@H](CN1CC(=O)NC(=O)C1)N1CC(=O)NC(=O)C1
inactive: [7] | [4] | [5]
active: [8] 2.96 µM

Cn1nnc2c(C(N)=O)ncn2c1=O
inactive: [2] | [3] | [7] | [4] | [5]

CC[C@H](NC(C)C)[C@H](O)c1ccc(O)c2[nH]c(=O)ccc12
inactive: [8] | [3] | [4] | [6]

CCC(=O)O[C@]1(C(=O)SCF)[C@H](C)C[C@H]2[C@@H]3C[C@H](F)C4=CC(=O)C=C[C@]4(C)[C@@]3(F)[C@@H](O)C[C@@]21C
active: [1] 33.2 µM | [7] 0.0019 µM
inactive: [2] | [5] | [6]

O=S(=O)(c1cccc2cnccc12)N1CCCNCC1
inactive: [7] | [4] | [5]
active: [1] 18.7 µM | [3] 16.6 µM

CC(C)Cn1cnc2c(N)nc3ccccc3c21
active: [6] 14.8 µM
inactive: [1] | [2] | [4]
